# Screening results from PubChem BioAssay.
# SARS 3CLpro inh: SARS-CoV 3CLpro protease inhibition. P0C6X7. recombinant SARS-CoV 3CLpro, quenched FRET peptide cleavage. inhibition, % at 6 µM. 290,000 tested, 0.14% active. AID 1706; in the data active = inhibition above about 12%
# BoNT A protease: BoNT A light chain protease inhibition; multiplex microsphere protease substrate cleavage, flow cytometry; inhibition, % at 10 µM; 360,000 tested, 0.17% active; note: plate controls were buffer without enzyme for full effect and enzyme alone for no effect
# BoNT F protease: blocks Botulinum neurotoxin F light chain protease. Multiplex microsphere protease cleavage assay, flow cytometry. inhibition, % at 10 µM. 360,000 tested, 0.22% active; in the data active = inhibition above about 35%, passing the limit was not always enough; inconclusive = no clear call, values can overlap the other calls; note: plate controls were buffer without enzyme for full effect and enzyme alone for no effect
# Anthrax LF prot: anthrax lethal factor protease inhibition | AID 588501 | inhibition, % at 10 µM | P15917 | multiplex microsphere protease cleavage assay, LF | 360,000 tested, 0.12% active; note: plate controls were buffer without enzyme for full effect and enzyme alone for no effect
# Target sequence (P15917 whole entry, looked up): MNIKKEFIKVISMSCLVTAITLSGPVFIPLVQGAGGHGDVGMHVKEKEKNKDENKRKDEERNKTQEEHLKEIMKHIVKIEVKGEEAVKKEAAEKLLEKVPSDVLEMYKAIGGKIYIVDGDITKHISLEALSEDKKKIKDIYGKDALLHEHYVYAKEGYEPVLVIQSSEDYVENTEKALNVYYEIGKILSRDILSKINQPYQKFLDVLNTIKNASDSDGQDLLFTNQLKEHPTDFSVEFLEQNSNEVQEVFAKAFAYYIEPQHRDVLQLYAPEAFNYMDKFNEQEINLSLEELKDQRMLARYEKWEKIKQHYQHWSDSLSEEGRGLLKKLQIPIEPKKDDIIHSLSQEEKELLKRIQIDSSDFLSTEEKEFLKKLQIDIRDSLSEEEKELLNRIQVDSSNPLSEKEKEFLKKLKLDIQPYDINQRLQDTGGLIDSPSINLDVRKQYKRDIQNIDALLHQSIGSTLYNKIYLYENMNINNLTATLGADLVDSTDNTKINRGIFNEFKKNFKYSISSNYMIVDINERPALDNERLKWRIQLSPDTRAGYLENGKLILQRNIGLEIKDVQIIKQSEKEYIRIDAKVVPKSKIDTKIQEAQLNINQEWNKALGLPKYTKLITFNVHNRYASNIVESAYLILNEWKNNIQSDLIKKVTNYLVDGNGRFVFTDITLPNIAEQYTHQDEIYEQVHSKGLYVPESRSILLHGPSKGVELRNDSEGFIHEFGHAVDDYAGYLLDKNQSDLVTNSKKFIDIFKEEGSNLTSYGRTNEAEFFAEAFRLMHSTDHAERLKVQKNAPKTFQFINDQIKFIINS
# CCHF vOTU inh: blocks the CCHF virus ovarian tumor domain protease; CCHFV vOTU protease, Pep-AMC fluorescence; inhibition, % at 11.5 µM; 370,000 tested, 0.55% active; AID 651958; in the data active = inhibition above about 30%; note: 0% = vehicle wells with enzyme and 100% = no enzyme wells
# Autofluor counter: flagged as autofluorescent in microsphere protease counterscreen; compound autofluorescence counterscreen, microsphere flow cytometry; stronger effect = higher value; fluorescence intensity (test concentration not listed); 360,000 tested, 3.1% active; AID 624483; in the data active = fluorescence intensity above about 16000; inconclusive = no clear call, values can overlap the other calls
# Numbers without * were called inactive; ? = inconclusive; . = no result given. Hits are enriched below; roughly 3.9% of the tested compounds scored in any of these assays. Cut-off read from the data, not from the text of the source, unless noted: active = inhibition above about 30%; inconclusive = no clear call, values can overlap the other calls; inactive = below that.
SMILES,SARS 3CLpro inh,BoNT A protease,BoNT F protease,Anthrax LF prot,CCHF vOTU inh,Autofluor counter
O=C1c2cccc3c(O)ccc(c23)C(=O)N1Cc1ccccc1,-4.5,1.2,110.9*,51.0*,11.9,7829
COc1ccc(N(CC(=O)NCCC2=CCCCC2)S(=O)(=O)c2ccccc2)c(OC)c1,4.0,-0.9,-7.8,-3.1,-1.0,4678
Cc1nc(NCc2ccco2)c2c(C)c(C)sc2n1,-0.3,-3.3,-5.5,-9.0,0.2,16784*
Cc1nnc(SCC(=O)Nc2nsc(-c3ccccc3)n2)s1,0.5,-4.9,-6.2,-6.0,-8.8,21832*
COCC(=O)Nc1nc(-c2ccc([N+](=O)[O-])cc2)cs1,-1.6,-0.9,-5.4,0.3,9.2,4556
CCOc1ccc(S(=O)(=O)N(CC)CC)cc1N,3.1,0.7,-4.3,3.6,12.8,3196
COCCCNC(=O)CN(c1cc(Cl)ccc1OC)S(C)(=O)=O,5.1,-0.7,-5.4,-0.7,-9.7,4252
CCC(=O)Nc1ccc(Cl)c(NC(=O)c2c(OC)cccc2OC)c1,-3.6,-0.5,-1.4,1.3,5.3,4447
COc1ccc(S(=O)(=O)N(C)CC(=O)Nc2cccc(C(C)=O)c2)cc1Cl,-1.0,7.4,11.2,0.0,-8.3,18037*
O=Nc1c(O)ccc2cc(S(=O)(=O)O)ccc12,.,-0.7,-3.1,2.1,.,4107
COc1cccc(C(C(=O)NC2CCCC2)N(C(=O)c2ccco2)c2ccc(NC(C)=O)cc2)c1OC (stereo not given),-9.8,2.0,0.7,-0.3,2.6,5487
COc1ccccc1NC(=O)CN1C(=O)C2(OCCCO2)c2ccccc21,-2.2,1.9,0.9,0.5,.,20250*
CC(=O)c1cccc(N(CC(=O)Nc2ccc(F)cc2F)S(C)(=O)=O)c1,0.9,1.3,1.1,-3.9,-4.0,22378*
CC1(C)CC(=O)c2c(nn(-c3ccccc3)c2-c2ccncc2)C1,4.3,?,-2.9,0.7,-2.5,22472*
COc1ccccc1-c1nc(S(=O)(=O)c2ccccc2)c(N2CCCCC2)o1,1.6,1.9,4.8,-11.3,2.8,3613
O=C(NC1(C(F)(F)F)C(=O)Nc2c1c(=O)[nH]c(=O)n2Cc1ccccc1)c1ccco1 (stereo not given),3.1,-1.0,1.2,-2.5,3.4,22776*
CCCCCC1C(=O)N2C=C(c3ccccc3)c3ccccc3N2C1=O (stereo not given),.,-0.1,-6.7,2.0,0.8,4072
COc1ccc(C#Cc2ccc3c(c2)[C@H]2[C@H](CCN2S(=O)(=O)c2ccccc2F)[C@H](CO)N3C)cc1,.,.,.,.,7.7,.
CC(C)c1ccc(/C=C/c2[nH]c(=O)[nH]c(=O)c2[N+](=O)[O-])cc1,3.3,0.3,37.3*,9.1,24.6,3823
CCOC(=O)C1CCCCN1C(=O)CCc1c(C)nc2ncnn2c1C (stereo not given),-0.2,-5.4,-5.2,2.0,-0.4,21476*
COC(=O)c1cn(C(=O)c2ccc(OC)cc2)c2ccccc12,-1.9,0.7,36.3*,-8.1,-1.1,4142
COc1ccc(CCNC(=O)COc2nncc3ccccc23)cc1,3.4,-0.4,-3.8,5.6,-1.9,4249
O=C(CCN1C(=O)/C(=C/c2ccco2)SC1=S)Nc1ccc(C(=O)O)c(O)c1,-2.5,-7.2,-37.7,-11.9,14.0,3516
CC(=O)c1c(C)[nH]c(C(=O)Nc2cccnc2)c1C,3.3,?,-1.8,-8.8,6.2,19908*
CS(=O)(=O)N(Cc1ccc(C(=O)NCCSCc2ccco2)cc1)c1ccccc1,-5.2,1.2,1.5,-9.1,0.2,21841*
SMILES,SARS 3CLpro inh,BoNT A protease,BoNT F protease,Anthrax LF prot,CCHF vOTU inh,Autofluor counter
Cc1ccc(CNc2nc(C)nc3sc4c(c23)CCC4)cc1,-2.4,?,-3.9,-1.2,-5.5,17440*
CCNC(=O)COC(=O)c1cccc(Br)c1,4.1,0.3,-3.5,-0.7,1.3,4035
CCOC(=O)N1CCN(c2cc(=O)n(-c3ccc(OC)cc3)c(=O)[nH]2)CC1,-0.6,0.2,0.6,-3.9,0.2,9865
CCOC(=O)C1CCCN(C(=O)N2CCOCC2)C1 (stereo not given),1.1,?,-0.7,-2.0,-0.2,19919*
Fc1ccc(CO/N=C2\CCCc3nonc32)cc1,3.1,0.4,-1.4,-3.4,-7.2,3271
O=C(Nc1ccc(Cl)cc1)N1CCCC1,0.9,-0.2,-2.7,-6.8,.,22686*
CCCC(C(=O)OCC)P(=O)(c1ccccc1)c1ccccc1 (stereo not given),0.3,?,0.9,-2.7,-12.1,23167*
Nc1nnc(SCC(=O)N2CCN(Cc3ccccc3)CC2)s1,-6.4,?,0.1,1.5,8.9,16406*
